Assay results from PubChem BioAssay (Tox21).
Results filed as inconclusive are left out. Active and inactive are the calls of the source. Calls come from the whole dose curve.

Test: p53 small molecule agonists, cell-based qHTS assay with rat liver microsomes (AID 1963578)
Conditions: HCT-116 p53RE-bla, beta-lactamase ratio, 16 h; series mostly up to 66 µM; activation: at the top concentration
Text: U.S. Tox21 Program National Center for Advancing Translational Sciences [NCATS] Division of Preclinical Innovation [DPI] U.S. Environmental Protection Agency [EPA] National Institutes of Environmental Health Sciences [NIEHS] National Toxicology Program [NTP] U.S. Food and Drug Administration [FDA] Tox21 Assay Overview: p53, a tumor suppressor protein, is activated following cellular insult, including DNA damage and other cellular stresses. The activation of p53 regulates cell fate by inducing DNA repair, cell cycle arrest, apoptosis, or cellular senescence. The activation of p53, therefore, is a good indicator of DNA damage and other cellular stresses. […] The activation of the reporter gene under culture conditions can be detected by fluorescence intensity. This cell line was used to screen the Tox21 10K compound library in the condition of presence of rat liver microsomes and to identify agonists that activate the p53 signaling pathway after in vitro metabolic activation (Ooka et al., Archive of Toxicology 96:1975-1987, 2022).
Tox21 Assay Protocol Summary: The p53RE-bla cells were dispensed at 4,000cells/3ul/well in 1536-well black-clear bottom plates. After the assay plates were incubated at 37 C, 5% CO2 incubator for 5 hours, 23 nL of compounds dissolved in DMSO, positive controls or DMSO only was transferred to the assay plate. Following compound addition, 3 uL of rat liver microsomes (Molecular Toxicology, Boone, NC) at final concentration of 0.5 mg/mL and 1uL of Beta-Nicotinamide adenine dinucleotide 2-phosphate (NADPH) at final concentration of 0.5 mg/mL were transferred to the assay plate. The plates were incubated at 37 C for 16 hours. 1 uL of LiveBLAzer detection mixture was added to each well and the plates were incubated at room temperature in the dark for 2 h.
% is set by controls: 0 for no effect and ±100 for the full control effect.

Row | SMILES | activation
1 | CCc1cc(Cc2cc(CC)cc(C(C)(C)C)c2O)c(O)c(C(C)(C)C)c1 | -2.17% (inactive)
2 | CCCCOc1cc(C(=O)NCCN(CC)CC)c2ccccc2n1 | 0.282% [at 30.3 µM] (inactive)
3 | Cc1nc(-c2ccc(Cl)cc2)oc1COC(C)(C)C(=O)O | 1.05% [at 30.3 µM] (inactive)
4 | COc1ccc2nc(SCc3ncc(C)c(OC)c3C)[nH]c2c1 | 0.0719% [at 30.3 µM] (inactive)
5 | O=C(CCBr)N1CCN(C(=O)CCBr)CC1 | 1.49% [at 30.3 µM] (inactive)
6 | CCCCCCCCCCCCCCN(C)C | -1.12% [at 13.6 µM] (inactive)
7 | OCC(CBr)(CBr)CBr | 0.5% (inactive)
8 | C[C@@H]1CC[C@@]2(OC1)O[C@H]1C[C@H]3[C@@H]4CC[C@H]5C[C@@H](O)CC[C@]5(C)[C@H]4CC(=O)[C@]3(C)[C@H]1[C@@H]2C | 0.138% [at 5.99 µM] (inactive)
9 | Cc1cc(O)c(C)c(C)c1O | -3.31% [at 30.3 µM] (inactive)
10 | CCCCCCCCCCCCCCCCOP(=O)([O-])OCC[N+](C)(C)C | -11.9% [at 30.3 µM] (inactive)
11 | COc1ccc([C@@H]2Sc3ccccc3NC(=O)[C@@H]2O)cc1 | -5.61% [at 30.3 µM] (inactive)
12 | OCc1ccccn1 | -0.652% [at 30.3 µM] (inactive)
13 | CN1CCC(=C2c3ccccc3CC(=O)c3sccc32)CC1 | -0.899% [at 30.3 µM] (inactive)
14 | Cc1ccc(Cl)c(OCC(O)CNC(C)(C)C)c1 (stereo not given) | 1.41% [at 30.3 µM] (inactive)
15 | O=C(O)CCNC(=O)c1ccccc1 | 0.326% [at 30.3 µM] (inactive)
16 | CCCCCCCCCCCCCCCC(=O)OC[C@H](O)[C@H]1OC(=O)C(O)=C1O | -1.29% (inactive)
17 | CC(=O)NCCCCCC(=O)O | -0.957% [at 30.3 µM] (inactive)
18 | CN1Cc2cc(C(=O)N3CCC(C4CCNCC4)CC3)ccc2NC(CC(=O)O)C1=O (stereo not given) | 0.199% [at 30.3 µM] (inactive)
19 | N[C@H]1CN(c2c(F)cc3c(=O)c(C(=O)O)cn(C4C[C@H]4F)c3c2Cl)CC12CC2 (stereo not given in full) | 0.599% [at 30.3 µM] (inactive)
20 | CC(C)C[C@H](NC(=O)OCC1c2ccccc2-c2ccccc21)C(=O)O | 0.439% (inactive)

Row | SMILES | activation
21 | CN1Cc2cc(C(=O)N3CCC(C4CCNCC4)CC3)ccc2N[C@@H](CC(=O)O)C1=O | -2.83% [at 30.3 µM] (inactive)
22 | COc1ccc(OC(=O)N(CC(=O)O)Cc2ccc(OCCc3nc(-c4ccccc4)oc3C)cc2)cc1 | -6.7% [at 30.3 µM] (inactive)
23 | COC(=O)C1=C(C)NC(C)=C(C(=O)OCCN2CCN(C(c3ccccc3)c3ccccc3)CC2)C1c1cccc([N+](=O)[O-])c1 (stereo not given) | -0.388% [at 30.3 µM] (inactive)
24 | CCCOc1ccccc1-c1nc2n[nH]nc2c(=O)[nH]1 | -2.03% [at 30.3 µM] (inactive)
25 | NC[C@H]1O[C@H](O[C@H]2[C@H](O[C@@H]3O[C@H](CO)[C@@H](O)[C@H]3O)C(O)[C@H](N)C[C@@H]2N)[C@H](N)[C@@H](O)[C@@H]1O (stereo not given in full) | -0.761% [at 5.99 µM] (inactive)
26 | CCOC(=O)C1=C(C)NC(C)=C(C(=O)OC)C1c1cccc([N+](=O)[O-])c1 (stereo not given) | -1.33% [at 30.3 µM] (inactive)
27 | CCOC(=O)c1cccnc1 | -0.306% [at 30.3 µM] (inactive)
28 | O=C(O)c1ccc(Cl)cc1Cl | 0.409% (inactive)
29 | CCOC(=O)[C@H](CCc1ccccc1)N[C@@H](C)C(=O)N1CCC[C@H]1C(=O)O | -0.0137% [at 30.3 µM] (inactive)
30 | O=C(O)c1ccc(Cl)c(Cl)c1 | -4.66% (inactive)
31 | O=C(CCCN1CCN(c2ccccn2)CC1)c1ccc(F)cc1 | -0.92% [at 30.3 µM] (inactive)
32 | COc1ccc(Nc2ccc(OC)cc2)cc1 | 4.07% (inactive)
33 | Cc1c(C(C)C)c(=O)n(-c2ccccc2)n1C | 0.229% [at 30.3 µM] (inactive)
34 | CC(C)(C)N | 3.64% (inactive)
35 | O[C@@H](CNC[C@H](O)[C@H]1CCc2cc(F)ccc2O1)[C@@H]1CCc2cc(F)ccc2O1 | -5.46% [at 30.3 µM] (inactive)
36 | CCCCC(CC)COC(=O)CC#N (stereo not given) | 1.05% (inactive)
37 | O=C(N[C@@H](Cc1ccccc1)[C@@H](O)C(=O)N1C[C@@H](O)[C@@H](O)C1)c1cc2cc(Cl)ccc2[nH]1 | -3.54% (inactive)
38 | COC(=O)c1ccccc1Cl | -0.679% (inactive)
39 | CC1=NN(c2ccc(C(=O)O)cc2)C(=O)C1 | 11.7% (inactive)
40 | O=C(O)Cc1c(Cl)ccc(Cl)c1Cl | 1.02% (inactive)
